T cruzi growth-1: T. cruzi intracellular proliferation inhibitors, primary screen, cell-based, beta-gal Tulahuen parasites, NIH3T3 host, luminescence | T. cruzi beta-gal in NIH3T3, GalScreen luminescence, 90 h | inhibition, % at 8.34 µM | actives 5.9% (n = 77,000) | AID 624255, 2012;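 active means mean inhibition above about 93%, with at least 55% of replicates each passing it, limit read from the data, passing the limit was not always enough; inconclusive means only one of those two conditions holds; inactive means neither condition holds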
Pf Dd2 growth: P. falciparum Dd2 growth inhibitors, primary screen, SYBR Green fluorescence, single dose replicates. 72 h; active compounds read low. activity change, % at 10 µM. actives 2.3% (n = 94,000). AID 1159554, 2015; in the data active means activity change below about -80%; inconclusive means no clear call, values can overlap the other calls
C diff growth: C. difficile growth inhibitors, primary screen, HTS | Clostridium difficile clinical isolate growth, OD600, 24 h; active compounds read low | growth activity, negative = inhibition, % at 16 µg/mL (by protocol) | actives 0.25% (n = 86,000);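 active means mean growth activity at or below -80% and every replicate also at or below -80%; inconclusive means mean at or below -80% but some replicate above -80%; inactive means mean growth activity above -80%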
T cruzi growth-2: T. cruzi intracellular proliferation inhibitors, confirmation, cell-based, NIH3T3 host, beta-gal parasite, luminescence, cherry-pick | inhibition, % at 8.35 µM | shares compounds with T cruzi growth-1 | T. cruzi beta-gal in NIH3T3, GalScreen luminescence, 90 h | actives 72% (n = 5,600);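 active means mean replicate inhibition above about 95% and at least 55% of replicates individually reaching it, limit read from the data; inconclusive means only one of the two criteria is met; inactive means neither criterion is met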
T cruzi growth-3: inhibitors of intracellular T. cruzi replication, confirmation, NIH3T3 host cells, beta-gal parasites, cherry-pick, set 2; shares compounds with T cruzi growth-1; T. cruzi beta-gal in NIH3T3, GalScreen luminescence, 90 h; inhibition, % at 2.09 µM; actives 21% (n = 5,600);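 active means mean inhibition above about 95%, with at least 55% of replicates also reaching it, limit read from the data; inconclusive means meets just one of the two conditions; inactive means meets neither condition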
3T3 cytotox: cytotoxicity in mouse NIH/3T3 fibroblasts, confirmation, cytotoxicity control for T. cruzi proliferation inhibitor project, cell-based, cherry-pick, single point; shares compounds with T cruzi growth-1; NIH/3T3 viability, CellTiter-Glo ATP luminescence, 90 h; cytotoxicity (signal decrease), % at 8.35 µM; actives 14% (n = 5,600); AID 651742, 2012;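 active means mean signal decrease across replicates above about 35% based on untreated-well scatter, with enough replicates individually passing, limit read from the data; inconclusive means no rule stated though some were filed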
3T3 cytotox 2: NIH/3T3 fibroblast cytotoxicity, confirmation, cytotoxicity control, cell-based, cherry-pick, single point, set 2; shares compounds with T cruzi growth-1; NIH/3T3 viability, CellTiter-Glo ATP luminescence, 90 h; inhibition, % at 24.9 µM; actives 56% (n = 5,600); AID 651744, 2012;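 active means mean loss of cell viability signal at or above a set limit, and enough replicates individually reaching it; inconclusive means meets only the mean limit or only the replicate share; inactive means meets neither condition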
Each line names hits and unclear results; the compound was inactive in the other large screens (follow-up assays come after a bar, where shown). Most compounds without a hit are left out; they make up all but 6.8% or so of the library.

COc1ccc(S(=O)(=O)N(C)C[C@H]2OCc3ccccc3-c3c(n(C)c4ccccc34)C(=O)N([C@H](C)CO)C[C@@H]2C)cc1	none (no result: C diff growth)
Cn1cnc(S(=O)(=O)N2CCCCN3[C@@H](CO)[C@H](c4ccc(C#CC5CCCC5)cc4)[C@@H]3C2)c1	T cruzi growth-1 106 | T cruzi growth-2 inactive | T cruzi growth-3 inactive | 3T3 cytotox inactive | 3T3 cytotox 2 100
C[C@H](CO)N1C[C@H](C)[C@H](CN(C)C)Oc2ncc(-c3cc4ccccc4o3)cc2C1=O	none
CN(C)C(=O)c1ccc(-c2ccc([C@@H]3[C@@H](C#N)N(C(=O)C4CCOCC4)[C@H]3CO)cc2)cc1	T cruzi growth-1 98 | T cruzi growth-2 inactive | T cruzi growth-3 inactive | 3T3 cytotox inactive | 3T3 cytotox 2 inactive
O=C(C[C@H]1C[C@@H]2c3cc(NC(=O)NC4CCCCC4)ccc3O[C@@H]2[C@@H](CO)O1)NCC1CC1	none (no result: C diff growth)
C[C@H](CO)N1C[C@H](C)[C@H](CN(C)C(=O)C2CCCCC2)OCCCC[C@H](C)Oc2ccc(NC(=O)c3ccncc3)cc2C1=O	none
COCC(=O)Nc1ccc2c(c1)OC[C@H](C)N(C(=O)Cc1cccnc1)C[C@H](C)[C@@H](OC)CN(C)C2=O	none (no result: T cruzi growth-1)
CCS(=O)(=O)N[C@H]1CC[C@H](CC(=O)NCc2ccc(F)cc2)O[C@H]1CO	none (no result: C diff growth)
Cc1ccc(S(=O)(=O)N(C)C[C@@H]2Oc3ncc(/C=C/c4ccccc4)cc3C(=O)N([C@H](C)CO)C[C@@H]2C)cc1	T cruzi growth-1 120 | T cruzi growth-2 102 | T cruzi growth-3 inactive | 3T3 cytotox inactive | 3T3 cytotox 2 54
CC(C)NC(=O)N[C@H]1CC[C@H](CCNS(=O)(=O)c2ccc(Cl)cc2)O[C@@H]1CO	none
CN(C)c1ccc2c(c1)[C@H]1C[C@@H](CC(=O)NCc3ccccc3)O[C@@H](CO)[C@H]1O2	none (no result: C diff growth)
C[C@@H]1CCCCO[C@@H](CN(C)C(=O)Nc2ccc(F)cc2)[C@@H](C)CN([C@@H](C)CO)C(=O)c2cc(NC(=O)Nc3cccc4ccccc34)ccc2O1	none
C[C@@H]1CN([C@H](C)CO)C(=O)CCCn2cc(nn2)CO[C@@H]1CN(C)C(=O)Nc1ccc(N2CCN(C)CC2)cc1	none
C[C@@H]1CN([C@@H](C)CO)C(=O)c2cc(NS(=O)(=O)c3ccc(Cl)cc3)ccc2O[C@@H](C)CCCCO[C@@H]1CN(C)C(=O)Nc1cccc2ccccc12	T cruzi growth-1 99 | T cruzi growth-2 105 | T cruzi growth-3 inconclusive | 3T3 cytotox inactive | 3T3 cytotox 2 inactive
COc1ccccc1CNC(=O)C[C@@H]1C[C@H]2c3cc(NC(=O)c4ccc5c(c4)OCO5)ccc3O[C@H]2[C@H](CO)O1	none
CC(C)C#Cc1cnc2c(c1)C(=O)N([C@@H](C)CO)C[C@@H](C)[C@@H](CN(C)C(=O)c1ccc3c(c1)OCO3)O2	none (no result: T cruzi growth-1)
COc1ccccc1C#Cc1ccc([C@H]2[C@@H](CO)N3CCCCN(C(=O)C4CC4)C[C@H]23)cc1	T cruzi growth-1 108 | T cruzi growth-2 105 | T cruzi growth-3 103 | 3T3 cytotox inactive | 3T3 cytotox 2 105
C[C@@H]1CN([C@@H](C)CO)C(=O)c2cc(NC(=O)Nc3ccc(C(F)(F)F)cc3)ccc2O[C@@H]1CN(C)Cc1ccc(-c2ccccc2)cc1	T cruzi growth-1 120 | T cruzi growth-2 102 | T cruzi growth-3 98 | 3T3 cytotox 56 | 3T3 cytotox 2 103
C[C@H](CO)N1C[C@H](C)[C@@H](CN(C)Cc2ccc(C(=O)Nc3ccccc3N)cc2)Oc2ccc(NC(=O)Nc3ccc(F)cc3)cc2CC1=O	none
COc1ccc(S(=O)(=O)N(C)C[C@H]2OCCCC[C@H](C)Oc3ccc(NC(=O)Nc4ccc(C(F)(F)F)cc4)cc3C(=O)N([C@H](C)CO)C[C@H]2C)cc1	Pf Dd2 growth inconclusive
C[C@H]1CCCCO[C@@H](CN(C)C(=O)Nc2ccc(C(F)(F)F)cc2)[C@@H](C)CN([C@@H](C)CO)C(=O)c2cc(NC(=O)Nc3ccc4c(c3)OCO4)ccc2O1	T cruzi growth-1 121 | T cruzi growth-2 105 | T cruzi growth-3 109 | 3T3 cytotox inactive | 3T3 cytotox 2 inactive

Bioassay records: PubChem BioAssay, Broad Institute
